High-throughput results (PubChem BioAssay)
TEAD-YAP block: TEAD-YAP interaction inhibition. 1.4% of 640,000 active. AID 1259422. inhibition, % at 9.12 µM. HEK-TIYL cells, TEAD-Gal4/YAP UAS-luciferase luminescence; in the data active = inhibition above about 32%;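 note: 0% = median of test compound wells and 100% = reference inhibitor wells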
MITF primary: human MITF inhibition, primary screen. 0.91% of 650,000 active. AlphaScreen MITF homodimerization, bead proximity signal. inhibition, % at 2.6 µM. O75030; in the data active = inhibition above about 50%;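 note: 0% = vehicle wells with protein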
GPR151 ag: human GPR151 activation; Q8TDV0; PathHunter beta-arrestin GPR151 cells, luminescence; activation, % at 11.2 µM; 1% of 650,000 active; in the data active = activation above about 4.9%;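 note: 0% = median of compound wells and 100% = cells with positive control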
FBW7 act: activators of human E3 ligase FBW7. normalized activity (activation), % at 26.1 µM. 0.13% of 650,000 active. Q969H0. AID 1259310. AlphaScreen FBW7–phospho-cyclin E peptide binding, activator screen; in the data active = normalized activity above about 1.9%;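 note: purified mutant Fbw7 with reduced substrate affinity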
Target sequence (Q969H0 whole entry, looked up): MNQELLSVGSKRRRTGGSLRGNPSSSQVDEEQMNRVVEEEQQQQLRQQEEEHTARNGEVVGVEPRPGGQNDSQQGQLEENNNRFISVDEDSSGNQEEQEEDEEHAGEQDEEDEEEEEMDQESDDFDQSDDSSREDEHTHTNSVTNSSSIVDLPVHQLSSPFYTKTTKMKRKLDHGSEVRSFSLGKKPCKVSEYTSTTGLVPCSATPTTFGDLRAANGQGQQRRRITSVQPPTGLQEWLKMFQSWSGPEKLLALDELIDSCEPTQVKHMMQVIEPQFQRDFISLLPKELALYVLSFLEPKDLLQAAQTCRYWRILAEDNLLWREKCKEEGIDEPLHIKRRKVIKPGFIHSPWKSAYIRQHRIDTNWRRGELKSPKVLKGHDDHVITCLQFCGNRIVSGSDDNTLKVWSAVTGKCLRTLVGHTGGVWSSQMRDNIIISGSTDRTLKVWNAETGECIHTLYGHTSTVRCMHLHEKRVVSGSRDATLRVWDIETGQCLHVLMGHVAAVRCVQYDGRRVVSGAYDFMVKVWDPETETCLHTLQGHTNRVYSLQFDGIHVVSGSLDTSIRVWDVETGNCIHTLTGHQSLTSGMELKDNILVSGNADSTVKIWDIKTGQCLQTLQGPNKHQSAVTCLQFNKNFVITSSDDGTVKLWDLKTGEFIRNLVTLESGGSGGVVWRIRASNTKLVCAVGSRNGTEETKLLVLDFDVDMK
MITF inh conf: confirmation of human MITF inhibitors; shares compounds with MITF primary; AlphaScreen MITF homodimerization, biotin/His-MITF beads; inhibition, % at 2.6 µM; 16% of 4,700 active;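 active = inhibition above a cutoff derived from the DMSO control wells, cut at about 28% in these data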;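 note: 0% = MITF dimer wells with DMSO only; inhibitors lower the bead chemiluminescence by keeping MITF from dimerizing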
AlphaScreen DR: counter-screen: compounds optically interfering with AlphaScreen; shares compounds with MITF primary; AlphaScreen optical interference counterscreen, cell-free; IC50, µM; 6% of 480 active; call rule not given here
AS interf ctr: optically interferes with AlphaScreen signal. inhibition, % at 2.6 µM. shares compounds with MITF primary. 7.6% of 4,700 active. LysRS AlphaScreen counterscreen, signal interference, triplicate;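 active = inhibition above a cutoff derived from the DMSO control wells, cut at about 30% in these data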
* = called active by the depositor; nt = no result shown. Only some compounds are listed: those with a hit (about 3.5% of all), similar ones and a draw of the others.

SMILES	TEAD-YAP block	MITF primary	GPR151 ag	FBW7 act	MITF inh conf	AS interf ctr	others
CCN(CC)c1ccc(C2C(C(=O)OCCOc3ccccc3)=C(C)NC3=C2C(=O)CCC3)cc1 (stereo unspecified)	3	-3	-1	0	nt	nt
O=C(NC1CCCCCCC1)c1cc(F)c(F)cc1Cl	-52	0	-1	0	nt	nt
CCOC(=O)c1sc2nc(C)nc(NC3CCCCC3)c2c1C	9	6	-1	1	nt	nt
Cc1ccccc1-n1ncc2c(=O)n(Cc3ccccn3)cnc21	-4	10	1	0	nt	nt
COc1cccc(CC2=NOC(C(=O)N3CCSCC3)C2)c1 (stereo unspecified)	-19	-17	3	0	nt	nt
Cc1ccnc(NC(=O)CSC2=NC(=O)C(c3ccccc3)C(=O)N2)c1 (stereo unspecified)	3	93*	1	0	2	9
CCC(=O)Nc1ccc2c(c1)C(=O)N(C1CCCCC1)C2=O	-13	-1	0	0	nt	nt
Cc1ccoc1C(=O)N1CCCC(CCC(=O)N2CCN(c3ccccn3)CC2)C1 (stereo unspecified)	0	5	0	0	nt	nt
CN1CCN(C2CCN(C(=O)c3ccc(-c4ccccc4)cc3)CC2)CC1	-4	69*	0	0	-1	0
COc1ccc(CN(C)CCc2ccccn2)c(OC)c1	2	77*	-1	0	4	3
Fc1ccc(CN2CCN(C3CCCCCC3)CC2)cc1	8	64*	2	0	16	21
CCCCCC1CCC(c2ccc(O)cc2)CC1 (stereo unspecified)	-4	6	-1	0	nt	nt
CCc1ccc(CN2CCN(Cc3cc(OC)c(OC)cc3OC)CC2)cc1	5	63*	-1	0	-4	5
O=C1CCN(C(=O)CCc2ccc(S(=O)(=O)N3CCOCC3)cc2)CC1	13	3	2	0	nt	nt
CN1C(=O)/C(=C\c2ccc(Cl)c([N+](=O)[O-])c2)c2ccccc21	-6	1	-2	0	nt	nt
O=C(C1CCCN(Cc2ccncc2)C1)N1CCCCC1 (stereo unspecified)	-6	103*	-1	0	-17	-3
O=C(O)COc1ccc(-n2cccc2)cc1	-1	74*	-1	0	50*	-4	AlphaScreen DR=>6.5
Cc1nnsc1C(=O)N/N=C/c1ccccc1	7	22	1	0	nt	nt
Cc1ccc(-c2c(C(=O)Nc3ccc(N4CCOCC4)c(Cl)c3)oc(=O)c3ccccc23)cc1	-4	-3	2	0	nt	nt
Cc1cc(C)cc(C(=O)O/N=C(\N)c2cccnc2)c1	-10	56*	0	0	-20	-2
CCNC(=O)/C(C#N)=C/c1ccc(Cl)c(Cl)c1	0	53*	1	0	-1	6
CN1/C(=C2/SC(=Nc3ccc(C4CCCCC4)cc3)N(c3ccccc3)C2=O)Sc2ccccc21	5	-1	0	0	nt	nt
CC1CCCC(N2CCN(Cc3ccccn3)CC2)C1 (stereo unspecified)	-5	72*	-1	0	5	16
COc1ccc2oc(=O)c(-c3nnc(-c4ccc(Cl)cc4)o3)cc2c1	4	84*	-1	0	3	7
OC(CNc1ccccc1)CN1c2ccccc2Sc2ccccc21 (stereo unspecified)	0	9	0	1	nt	nt
SMILES	TEAD-YAP block	MITF primary	GPR151 ag	FBW7 act	MITF inh conf	AS interf ctr	others
CCN(CCN(C)C)Cc1ccc(Cl)cc1Cl	-6	56*	0	0	-5	-5
NC(=O)C1CCN(Cc2ccc(Cl)c(Cl)c2)CC1	5	53*	-1	0	-2	3
O=C(/C=C/c1ccc(Cl)cc1)N1CCN(Cc2ccc3c(c2)OCO3)CC1	-1	13	1	0	nt	nt
COCCCNc1nc2cc(F)ccc2n2ccnc12	0	4	0	0	nt	nt
COc1cccc2c1OCC(CN1CCCC(C(=O)Nc3cccc(-n4cccn4)c3)C1)=C2 (stereo unspecified)	-25	3	2	0	nt	nt
O=[N+]([O-])c1ccccc1CN1CCN(Cc2c[nH]c3ccccc23)CC1	11	62*	-1	0	6	-8
Cc1ccc(C(C)C)cc1OCCN1CCOCC1	14	51*	0	0	-11	-7
O=c1[nH]c(-c2ccco2)nc2sc3c(c12)CCCC3	-28	81*	-1	0	69*	-13	AlphaScreen DR=>9.7
CC(C)C/C=N/NC(=O)c1ccc2c(c1)NC(=O)C(C)(C)O2	-13	60*	0	0	9	13
O=C1CC(C(=O)N2CCOc3ccc(CN4CCCC4)cc3C2)CN1 (stereo unspecified)	-1	4	-1	0	nt	nt
Cc1sc2nc(SCC(=O)Nc3cccc(F)c3)nc(N)c2c1C	11	6	-1	2	nt	nt
O=C1C(=O)N(CCOCCO)C(c2cccs2)/C1=C(\O)c1ccc(F)cc1 (stereo unspecified)	4	55*	-1	0	2	-6
c1ccc(CN2CCN(C3CCCC3)CC2)nc1	-9	74*	-1	0	11	10
CC(C)NS(=O)(=O)c1ccc(OCC(=O)Nc2ccc(C(F)(F)F)cc2)cc1	13	-9	2	0	nt	nt
O=C1C(c2ccc(F)cc2)N(C2CCCC2)C(=O)CN1C1CCCCC1 (stereo unspecified)	-6	-5	0	0	nt	nt
c1ccc(CC2(c3ccccc3)CCNC2)cc1 (stereo unspecified)	-5	56*	0	0	-1	-1
COC(=O)C(C)Oc1ccc2c(C)c(Cc3ccccc3)c(=O)oc2c1C (stereo unspecified)	-11	-4	0	0	nt	nt
Cc1cc(OCCCCN2CCCC2)ccc1[N+](=O)[O-]	-3	82*	-1	0	24	1
CS(=O)(=O)N(Cc1ccccc1Cl)c1ccc(C(=O)NCc2ccco2)cc1	-2	3	0	0	nt	nt
CC(NC(=O)CCc1nnc(CCC2CCCCC2)o1)c1ccncn1 (stereo unspecified)	-7	74*	0	0	-1	9
c1ccc(CN2CCN(C3CCCCC3)CC2)nc1	5	60*	-2	1	12	10
CC(C)CCN1C=NS(=O)(=O)c2ccccc21	7	-1	0	0	nt	nt
O=C(CSc1nc2cc(Cl)ccc2s1)Nc1ccc(Cl)cc1	1	0	1	0	nt	nt
CCC(=O)c1ccccc1OCCCCn1cncn1	2	74*	0	0	9	20
CN(C)CC(C)(C)CNC(=S)NCc1ccc2c(c1)OCO2	9	54*	1	0	0	-2
C1=CC2CC1CC2CN1CCN(C2CCC(c3ccccc3)CC2)CC1 (stereo unspecified)	4	63*	0	0	-16	4
Cc1ccc(/C=N/Nc2cccc(C(=O)O)c2)o1	12	59*	-7	0	9	-2
